NPR1 antag – blocks ANP-stimulated signaling of human Npr1 receptor; HEK293 hNpr1 GloSensor cGMP, ANP-stimulated luminescence; Potency, µM (top dose mostly 46.3 µM), for inactives: top-dose activity change, negative = inhibition, hits mostly inhibitors; 76,000 compounds, 1.6% hits; calls by dose curve; further: nearly all actives have a fitted effect of over 60% in size
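Compound pre-incubated 30 min at room temperature on GloSensor-loaded HEK293 cells stably carrying hNpr1 and the pGS-40F cGMP biosensor. Stimulation uses hNppA at 0.1 nM final; luminescence is taken at baseline and 20 min post-agonist.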
3T3 cytotox – NIH 3T3 cell cytotoxicity; Potency, µM (series often up to 96.7 µM), for inactives: at the top dose activity change, negative = cytotoxicity, actives largely listed as inhibitors; 94,000 compounds, 4.3% hits; NIH 3T3 viability, CellTiter-Glo ATP luminescence, 48-72 h; further: nearly all actives have a fitted effect of over 55% in size
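Cytotoxicity is measured as loss of cellular ATP: NIH 3T3 cells (400/well) are exposed to compound for 48 or 72 hr at 37 °C, then CellTiter-Glo luminescence is imaged after 10 min at room temperature.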
GPT2 inh – blocks human glutamate pyruvate transaminase 2 | Q8TD30 | Recombinant GPT2, coupled pyruvate oxidase/HRP Amplex Red fluorescence | Potency, µM (titrated, usually from 57.7 µM), without a hit: at the highest dose activity change, negative = inhibition, hits mostly inhibitors | 100,000 compounds, 0.25% hits | AID 1671188; further: nearly all actives have a fitted effect of over 60% in size
Target sequence (Q8TD30 whole entry, looked up): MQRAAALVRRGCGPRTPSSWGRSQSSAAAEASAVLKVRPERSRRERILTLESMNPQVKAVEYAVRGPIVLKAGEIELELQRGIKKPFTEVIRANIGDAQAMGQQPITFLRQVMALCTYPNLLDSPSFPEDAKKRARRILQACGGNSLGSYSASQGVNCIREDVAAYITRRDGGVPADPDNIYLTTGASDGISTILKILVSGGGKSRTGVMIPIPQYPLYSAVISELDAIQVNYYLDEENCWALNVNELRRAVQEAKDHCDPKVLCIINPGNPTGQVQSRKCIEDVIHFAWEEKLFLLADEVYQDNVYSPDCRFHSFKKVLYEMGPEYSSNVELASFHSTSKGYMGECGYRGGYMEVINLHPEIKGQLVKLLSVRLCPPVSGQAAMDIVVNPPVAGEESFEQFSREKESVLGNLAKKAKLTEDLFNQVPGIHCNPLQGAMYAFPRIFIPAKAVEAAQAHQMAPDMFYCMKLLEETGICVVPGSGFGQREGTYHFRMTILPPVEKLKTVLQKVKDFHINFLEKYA
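Inhibition is scored from Amplex Red fluorescence generated when pyruvate oxidase and HRP act on pyruvate released by GPT2. Reactions contain 10ng/uL enzyme, 250uM a-KG and 2mM L-alanine and run 30 min at room temperature.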
HEK cytotox – HEK 293 cell cytotoxicity | Potency, µM (titrated, usually from 115 µM), without a hit: at the top dose activity change, negative = cytotoxicity, usual class: inhibitors | AID 1345083 | 94,000 compounds, 6.6% hits | HEK 293 viability, ATP luminescence (CellTiter-Glo), 48-72 h; further: nearly all actives have a fitted effect of over 60% in size
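HEK 293 cells seeded at 250 cells/well were exposed to compound for 48 or 72 hr at 37 degree Celsius. Viability taken as ATP content by CellTiter-Glo luminescence.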
Luciferase inh – Photinus pyralis luciferase inhibition | P08659 | purified P. pyralis luciferase, luminescence, biochemical | Potency, µM (series often up to 115 µM), most hits filed as inhibitors | 76,000 compounds, 2.5% hits | AID 1347043; further: nearly all actives have a fitted effect of over 65% in size
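Cell-free enzyme assay, 10nM P. pyralis luciferase, luciferin and ATP each at 10uM. Inhibition profiled over a 6-point titration, read as luminescence.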
Active calls of the source: *; i = inactive; ? = inconclusive; nt = no result given; [ ] = another dose, or the depositor's remark. Sampled rows, rich in hits. Any-hit rate of the full collection: about 10%. Unless noted, the call rests on the fitted dose curve; in most records, active means well fitted curve in the direction sought with a large enough effect; inconclusive means small, poorly fitted or top-dose-only effect, or another doubt; inactive means no such curve, though single readings can be large; an effect the other way counts as inactive or inconclusive. On the % scale 0 is the no-effect control and ±100 the full control effect; potency means the concentration at half of the fitted maximal effect.

SMILES	NPR1 antag	3T3 cytotox	GPT2 inh	HEK cytotox	Luciferase inh
CC1(C)[C@H]2CC[C@@H](CNC(=O)c3cccc(Br)c3)[C@@H]1C2	-2%[70.6 µM]	?	0%[88.5 µM]	100µM*	i
O=C(c1cc2n(n1)CC(c1ccc(Br)cc1)OC2)N1CCOCC1 (stereo unspecified)	-11%	40µM*	?	28µM*	i
CC1=C[C@@H](CN2CCN(C)CC2)[C@H](C(C)C)C[C@H]1Cc1nnc(-c2ccc(C)cc2)o1	-11%[70.6 µM]	22µM*	-26%[88.5 µM]	28µM*	i
CCOC(=O)C1(Cc2cccc(C(F)(F)F)c2)CCN(Cc2cn(CC)nc2C)CC1	?	?	1%	20µM*	i
CN(c1ccccc1)c1cc(=O)c2ccnc(Nc3cccnc3)c2o1	?	10µM*	?	?	i
COc1cc(O)ccc1CN1CCCC(COc2ccccc2C(=O)N2CCOCC2)C1 (stereo unspecified)	-10%	i	i	7%	i
COc1ccc(-c2cc(CC3(NCc4ccccc4O)COC3)no2)cc1	-18%[70.6 µM]	?	4%[88.5 µM]	100µM*	i
CC1(C)[C@H]2CC[C@@H](CNC(=O)c3ccc4ccccc4n3)[C@@H]1C2	0%[70.6 µM]	89µM*	-10%[88.5 µM]	?	i
CCCC(=O)N1Cc2ccccc2CC2(CCN(Cc3cccnc3)C2)C1 (stereo unspecified)	nt	-21%	i	-22%	nt
CCCNc1cc(N2CCC(CCC(=O)Nc3cccc(C)c3)CC2)ncn1	-23%	0%	?	i	20µM*
C1=C(c2nc(-c3cncnc3)cc3c2ccn3Cc2cccnc2)CCOC1	3%[70.6 µM]	?	-13%[88.5 µM]	-16%[172 µM]	i
c1ccc(-c2noc(-c3cncnc3Nc3ccc4c(c3)OCCO4)n2)cc1	-6%	-9%	-3%	4%	?
Cc1ccc(-c2ccccc2CN2CCN(C(=O)c3ccc(F)cc3)CC2)cc1Cl	nt	?	-12%	?	nt
O=C(O)CCn1ncc2cc(OCC3CCN(C(=O)c4cc(F)ccc4Cl)CC3)ccc21	nt	32µM*	5%	-2%	i
CC1(c2ccccc2)N(Cc2cccnc2)C(=O)OC12CCN(C(=O)C1CCC1)CC2 (stereo unspecified)	0%[70.6 µM]	18µM*	4%[88.5 µM]	-15%[172 µM]	i
O=C(NC1CCN(Cc2cccc(-c3ccc(F)cc3F)c2)CC1)C1CCCC1	nt	-19%	nt	-17%	nt
CN1C(=O)[C@@H]2C[C@@H](CN2Cc2ccnc3ccccc23)Oc2ccccc21	-29%[70.6 µM]	89µM*	i	?	i
O=C(c1ccccc1Cl)N1CCC(N(Cc2ccccc2)C2CCOCC2)CC1	1%	?	i	?	i
CSc1ccc(Nc2ncncc2-c2nc(-c3ccccc3)no2)cc1	7%	-10%	i	3%	i
O=C(C1CCCC1)N1CCN(c2nnc3c(Cl)cccn23)CC1	5%	-19%	i	-20%	i
COC(=O)NC1CCN(Cc2cccc(-c3ccc(SC)cc3)c2)CC1	nt	32µM*	nt	?	nt
COc1ccccc1-c1cc(C(=O)NCc2ccccc2)nn2cnnc12	nt	?	i	?	nt
O=C(Nc1cccc(-c2nnc3n2CCCC3)c1)Nc1ccccc1F	-8%	-13%	i	-11%	i
C#CCNC(=O)[C@@H]1Cc2cn(CC#CC)c3cccc(c23)[C@H](CC(C)C)N1	-2%[70.6 µM]	?	-11%[88.5 µM]	?	i
CC1(c2ccccc2)N(Cc2cccnc2)C(=O)OC12CCN(C(=O)Cc1ccccc1)CC2 (stereo unspecified)	8%	?	-8%	-8%	i
SMILES	NPR1 antag	3T3 cytotox	GPT2 inh	HEK cytotox	Luciferase inh
COc1ccc(-n2nc(C)c([C@@H]3C=C[C@@H](NC(=O)NC4CCCCC4)C3)c2C)cc1	22µM*	?	-2%[88.5 µM]	?	?
COCC(=O)NC1CCCN(c2ccnc3ccnn23)C1 (stereo unspecified)	nt	-4%[138 µM]	-18%[88.5 µM]	i	nt
COc1ccc(CN2Cc3[nH]cnc3C[C@H]2C(=O)N2CCC(Cc3ccccc3)CC2)cc1	-12%	18µM*	3%	79µM*	i
CC1(C)[C@H](Cc2cc(CN3CCN(c4ccccc4)CC3)on2)C[C@@H]1NCC1CC1	2%[70.6 µM]	?	1%[88.5 µM]	89µM*	i
COc1ccc2[nH]c3c(c2c1)CCNC31CCN(C(=O)c2ccc(OC)nc2OC)CC1	3%	-28%	1%	11µM*	i
CCc1nc2c(c(-c3ccc(Cl)cc3)n1)CCN(C(=O)c1ccc(C)cc1)CC2	0%	?	?	?	i
O=C(NCCc1ccccc1F)c1nc2sccn2c1-c1cccc(C(F)(F)F)c1	nt	?	i	?	nt
Fc1ccccc1Nc1ccnc(N2CC3CCC(C2)N3CC(F)(F)F)n1	nt	?	-18%	?	nt
O=C(C[C@@H]1CCNC[C@@H]1Cc1cc(-c2ccccc2)on1)NCc1ccccc1	-17%[70.6 µM]	100µM*	?	?	i
COc1ccc(-c2nc(C)nc3c2CN(C(=O)Cc2cccc(Cl)c2)CC3)cc1	nt	-17%	2%	-24%	nt
CCCCN(C)C(=O)c1cccc2c1CCN2C(=O)Nc1ccc(OC)cc1	-8%	-21%	i	?	18µM*
CN(Cc1cccnc1)Cc1nc(C2(O)CCN(Cc3ccccc3)CC2)cs1	-17%[70.6 µM]	?	i	?	i
Cc1cc(Cl)ccc1NC(=O)N1CCCC(Cn2cnc3cccnc32)C1 (stereo unspecified)	-7%	-22%	i	?	i
O=C(c1ccccn1)N1CCCC(n2cc(-c3nc(-c4ccccc4)no3)nn2)C1 (stereo unspecified)	-20%	-27%	4%	?	?
COc1ccc(-c2cnc3[nH]cc(CC(=O)N(C)C)c3c2)cc1	?	13µM*	i	?	22µM*
CC1(C)[C@H]2CC[C@@H](CNC(=O)Cc3cccc(Cl)c3)[C@@H]1C2	8%[70.6 µM]	?	i	100µM*	i
CC1(c2noc(-c3ccccn3)n2)CCN(C(=O)C2CCN(C(=O)c3ccc(=O)[nH]c3)CC2)CC1	15%	?	i	-20%	i
COc1ccc(OCC2(C)COc3ccc(C(=O)Nc4ccn(C)n4)cc3N2)cc1 (stereo unspecified)	18µM*	?	-15%[88.5 µM]	?	?
Cc1ncsc1CN1CC(Oc2cccc(C(=O)N3CCOCC3)c2)C1	14%	-9%	1%	?	i
O=C(c1ccccc1OCC1CCCN(Cc2c[nH]c3ccccc23)C1)N1CCCCC1 (stereo unspecified)	nt	?	-1%	50µM*	nt
